# PubChem BioAssay AID504706 (National Center for Advancing Translational Sciences (NCATS), 2011)
# Hit rate of the full screen: of about 320,000 compounds, about 200 (0.062%) were called active. Roughly 6% stayed inconclusive and do not appear here. The entries come from a sample that favours actives as a whole. A number with no mark means an inactive call. The call rests on the fitted dose curve; in most records, active means well fitted activation curve with a large enough effect; inconclusive means small, poorly fitted or top-dose-only effect; inactive means no such curve, though single readings can be large or run the other way.
# Test: qHTS assay for re-activators of p53 using a Luc reporter; further: nearly all actives have a fitted effect of over 45% in size; on activity change, positive = activation: % of control where 0% means no effect
# Conditions: H1299 p53-A138V BP100-luciferase reporter, luminescence, 24 h; series mostly up to 92.2 µM; activity change, positive = activation: at the top concentration
# Method in brief: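 p53-null H1299 cells stably carrying temperature-sensitive p53-A138V and a BP100-luciferase reporter were pinned with compounds (4-point, 1:5 series) and held 24 hrs at 37 deg C. Luminescence was read 10 min after detection reagent.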
# Potency means the concentration at half of the fitted maximal effect.
SMILES,"activity change, positive = activation [%]",Potency
COC(=O)c1ccc(CNC(=O)c2ccc(S(=O)(=O)N3CCCCCC3)cc2)cc1,-2,–
Cc1ccc2c(c1)NC(=O)[C@@]1(C)[C@@H](c3ccccc3)[C@H]3COc4ccc(Cl)cc4[C@@H]3N1C2=O,0.966,–
O=C(Nc1ccc(N2CCOCC2)cc1)c1cccc(S(=O)(=O)N2CCOCC2)c1,-1.76,–
O=C(COC(=O)CSc1ccccc1)Nc1ccc(F)cc1F,-3.41,–
COc1cc(C(=O)NC2CCN(C)CC2)ccc1Nc1ncc2c(n1)N(C1CCC(O)CC1)CCC(=O)N2C (configuration not stated),-2.64,–
O=C(Nc1cccc(S(=O)(=O)N2CCCCC2)c1)c1cncc(Br)c1,0.992,–
CC(=O)c1ccc(NC(=O)CSc2nc3ccccc3c(=O)n2CCCN2CCOCC2)cc1,-10.6,–
CC[C@]1(C(=O)OC)[C@H]2C(=O)N(Cc3ccccc3)C(=O)[C@H]2[C@H]2CN=C(SCc3ccc(Cl)cc3)N21,-2.77,–
COc1ccc(C(=O)Nc2cc(S(=O)(=O)N3CCCC3)ccc2Cl)cc1,-1.71,–
O=C(COC(=O)c1cc[n+]([O-])cc1)Nc1ccc(Cl)c(C(F)(F)F)c1,-6.74,–
CC(=C/c1ccccc1)/C=N/NC(=O)c1cc(C)oc1C,–,11.2 µM (active)
O=C(N[C@H]1C/C=C\C(c2ccc(F)cc2)N(Cc2ccccc2)C(=O)C1)OCC1c2ccccc2-c2ccccc21 (some centres not stated),-0.803,–
COc1cc2c(-c3ccc4c(c3)OCO4)c(-c3ccsc3)oc(=O)c2cc1OC,2.64,–
Cn1c(N)c(C(=O)COC(=O)c2cccc(S(=O)(=O)N3CCOCC3)c2)c(=O)n(C)c1=O,3.86,–
Cc1ccc(C(=O)NCC(=O)NC2CC2)cc1,4.8,–
CCn1c(=S)[nH]c2cc(S(=O)(=O)N3CCOCC3)ccc21,-13.9,–

SMILES,"activity change, positive = activation [%]",Potency
CSCCC1NC(=O)N(CC(=O)Nc2cccc(S(=O)(=O)N3CCCCCC3)c2)C1=O (configuration not stated),-6.05,–
O=C(COc1ccc(F)cc1Br)NCC1COc2ccccc2O1 (configuration not stated),-3.91,–
CC[C@@]1(C(=O)OC)N[C@H](CN(C)C(C)=O)[C@@H]2C(=O)N(C)C(=O)[C@@H]21,4.26,–
Cc1onc(-c2ccccc2)c1C(=O)N1CCN(S(=O)(=O)c2ccccc2C(F)(F)F)CC1,14.4,–
COc1ccc(/C=C/C(=O)OCC(=O)NC2CCCCCC2)cc1OC,-1.46,–
Cc1c(NC(=O)C(C)OC(=O)c2ccccc2O)c(=O)n(-c2ccccc2)n1C (configuration not stated),0.846,–
O=C(CSc1nc2ccccc2c(=O)n1-c1ccccc1F)N1CCOCC1,-7.54,–
CC(=O)N(O)CCCCCNC(=O)CCC(=O)N(O)CCCCCNC(=O)CCC(=O)N(O)CCCCCNC(=O)CCC(=O)O,-0.988,–
O=C(C[C@@H]1C/C=C\CCC(=O)OC[C@@H]2CCCN2C1=O)NCCO,-5.06,–
COc1ccc(CCNC(=O)COC(=O)c2ncc(Cl)c(Cl)c2Cl)cc1OC,-3.05,–
O=C(O)/C=C/c1ccc2c(c1)OCCO2,1.53,–
Cc1cc(C(=O)N/N=C\C(Br)=C\c2ccccc2)c(C)o1,–,31.6 µM (active)
COc1ccc(CCOC2OC(CO)C(OC(=O)/C=C/c3ccc(O)c(OC)c3)C(O[C@H]3O[C@@H](C)[C@H](O)[C@@H](O)[C@H]3O)C2O)cc1O (some centres not stated),-0.634,–
CC1Sc2ccc(C(=O)NCc3ccccc3Cl)cc2NC1=O (configuration not stated),0.128,–
COc1ccc(-c2noc(CCC(=O)N3CCN(c4cccc(C)c4)CC3)n2)cc1,-6.14,–
CCOC(=O)[C@H]1[C@H]2COc3ccccc3[C@@H]2N2C(=O)CN(Cc3ccccc3)C(=O)[C@@]12C,-0.503,–
